Source: PubChem BioAssay (NCATS)
Inconclusive results are not listed. The source made the active and inactive calls. Calls follow the shape of the dose curve; as a rule, active = well fitted curve in the direction sought with a large enough effect; inconclusive = small, poorly fitted or top-dose-only effect, or another doubt; inactive = no such curve, though single readings can be large; an effect the other way counts as inactive or inconclusive. Starred links: 1 amine or outer side, 2 acyl side, 3 side chain; linkers in the order of their positions; H or OH if unused. Positions of bridges follow the written chain, without caps; N, C: chain ends. Non-standard residues stand in square brackets, D forms with d. Residues, ends and D or L forms follow the SMILES beside them. Chains are numbered I, II in the order given. Actinocin(9to1) = Cc1c2oc3c(C)ccc(C(=O)[*:1])c3nc-2c(C(=O)[*:2])c(N)c1=O; NMeV = CN[CH](C(=O)O)C(C)C; Sar = CNCC(=O)O

What was measured:
[1] = qHTS of pediatric cancer cell lines to identify multiple opportunities for drug repurposing: Confirmatory screen for SK-N-MC cells (AID 1347111);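 also: cells exposed to compound for 48 h before the readout; nearly all actives have a fitted effect of over 70% in size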
Procedure, shortened: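 Seed 500-1,000 cells/well; rest 5 h at 37 degrees C. Pin-transfer compounds, 11-point titration. Incubate 48 h. Add CellTiter-Glo, 15 min RT, read luminescence.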

[2] = qHTS of pediatric cancer cell lines to identify multiple opportunities for drug repurposing: Confirmatory screen for BT-12 cells (AID 1347112);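 also: viability read after 48 h of compound exposure; nearly all actives have a fitted effect of over 55% in size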
Procedure, shortened: (§1)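 Cells (500-1,000/well) rested 5 h, then received compounds for 48 h; metabolically active cells were measured by CellTiter-Glo luminescence. Final concentrations spanned up to 46 µM (MIPE, 11-point) or 0.59 nM-46 µM (NPC, 8-point) in primary screens, 11-point in follow-ups.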

[3] = qHTS of pediatric cancer cell lines to identify multiple opportunities for drug repurposing: Confirmatory screen for LAN-5 cells (AID 1347113); also: nearly all actives have a fitted effect of over 65% in size
Procedure, shortened: as §1

[4] = qHTS of pediatric cancer cell lines to identify multiple opportunities for drug repurposing: Confirmatory screen for NB-EBc1 cells (AID 1347115);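 also: cells exposed to compound for 48 h before the viability read; nearly all actives have a fitted effect of over 45% in size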
Procedure, shortened: as §1

[5] = qHTS of pediatric cancer cell lines to identify multiple opportunities for drug repurposing: Confirmatory screen for BT-37 cells (AID 1347117); conditions: BT-37 pediatric cancer cells, viability; activity change, negative = cytotoxic: at 45.9 µM (top of the series); also: nearly all actives have a fitted effect of over 55% in size
Procedure, shortened: as §1

[6] = qHTS of pediatric cancer cell lines to identify multiple opportunities for drug repurposing: Confirmatory screen for TC32 cells (AID 1347118);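 also: cells exposed to compound for 48 h before the read; nearly all actives have a fitted effect of over 65% in size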
Procedure, shortened: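 qHTS, TC32, 48 h drug treatment, CellTiter-Glo luminescence as a proxy for metabolically active cells; primary top concentration 46 µM (MIPE 11-pt, NPC 8-pt); confirmatory 11-pt.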

[7] = qHTS of pediatric cancer cell lines to identify multiple opportunities for drug repurposing: Confirmatory screen for MG 63 (6-TG R) cells (AID 1347119); also: nearly all actives have a fitted effect of over 55% in size
Procedure, shortened: as §1

[8] = qHTS of pediatric cancer cell lines to identify multiple opportunities for drug repurposing: Confirmatory screen for SJ-GBM2 cells (AID 1347116); also: nearly all actives have a fitted effect of over 60% in size
Procedure, shortened: (§2)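 Viability measured as metabolically active cells via CellTiter-Glo luminescence following 48 hours of compound exposure, 11-point dilutions in confirmatory testing. 500-1,000 cells/well plated 5 hours before dosing; controls were DMSO and 2.3 µM bortezomib.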

[9] = qHTS of pediatric cancer cell lines to identify multiple opportunities for drug repurposing: Confirmatory screen for control Hh wild type fibroblast cells (AID 1347121); also: nearly all actives have a fitted effect of over 70% in size
Procedure, shortened: as §1

[10] = qHTS of pediatric cancer cell lines to identify multiple opportunities for drug repurposing: Confirmatory screen for DAOY cells (AID 1347114); also: nearly all actives have a fitted effect of over 65% in size
Procedure, shortened: as §2

Measured: Potency
Potency is read from the fitted curve at half-maximal effect.

COc1cccc2c1C(=O)c1c(O)c3c(c(O)c1C2=O)C[C@@](O)(C(=O)CO)C[C@@H]3O[C@H]1C[C@H](N)[C@H](OC2CCCCO2)[C@H](C)O1 (stereo partly specified)
active: [1] 737 nM | [2] 10400 nM | [3] 1170 nM | [4] 1650 nM | [5] 928 nM | [6] 465 nM | [7] 1470 nM

CC(=O)NCC(=O)N1[C@H]2CC[C@H]1c1cc(Nc3ncc(C(F)(F)F)c(NC4CCC4)n3)ccc12
active: [1] 82.7 nM | [2] 16500 nM | [3] 1470 nM | [4] 9270 nM | [8] 5850 nM | [5] 11700 nM | [6] 46.5 nM | [7] 233 nM

NS(=O)(=O)OC[C@@H]1C[C@@H](n2ccc3c(N[C@H]4CCc5ccccc54)ncnc32)C[C@H]1O
not listed: [3] | [10]
inactive: all other assays above

COc1cccc2c1C(=O)c1c(O)c3c(c(O)c1C2=O)C[C@@](O)(C(=O)CO)C[C@H]3O[C@H]1C[C@H](N)[C@H](O)[C@H](C)O1
active: [1] 414 nM | [2] 1470 nM | [3] 369 nM | [10] 3690 nM | [8] 928 nM | [5] 293 nM | [6] 261 nM

COc1cccc2c1C(=O)c1c(O)c3c(c(O)c1C2=O)C[C@@](O)(C(C)=O)C[C@H]3O[C@H]1C[C@H](N)[C@H](O)[C@H](C)O1
active: [1] 165 nM | [2] 1310 nM | [3] 185 nM | [10] 3690 nM | [8] 1310 nM | [5] 165 nM | [6] 117 nM | [7] 233 nM

COc1cc(C=CC(=O)CC(=O)C=Cc2ccc(O)c(OC)c2)ccc1O
active: [1] 15100 nM | [2] 38000 nM | [3] 26900 nM | [5] 30200 nM | [6] 9550 nM | [7] 26900 nM

CC(=O)N1CCN(c2ccc(OCc3nn(C)c(C)c3-c3cccc4c(CCCOc5cccc6ccccc56)c(C(=O)O)n(Cc5cccnc5)c34)cc2)CC1
active: [1] 20800 nM
inactive: [2] | [4] | [5] | [7] | [9]

C[C@@]12C(=O)OC(=O)[C@@]1(C)C1CCC2O1
active: [1] 6570 nM | [2] 8270 nM | [10] 2610 nM | [4] 2080 nM | [8] 6570 nM | [5] 2080 nM | [6] 3690 nM | [7] 1470 nM

NC(=O)Nc1sc(-c2ccc(F)cc2)cc1C(N)=O
inactive: [2] | [10] | [8] | [9]
active: [1] 8270 nM | [6] 5220 nM | [7] 11700 nM

O=C(C=CC=Cc1ccc2c(c1)OCO2)N1CCCCC1
active: [1] 8270 nM | [6] 10400 nM
not listed: [3]
inactive: all other assays above

CN[C@@H]1C[C@H]2O[C@@](C)([C@H]1OC)n1c3ccccc3c3c4c(c5c6ccccc6n2c5c31)C(=O)N[C@H]4O
active: [1] 233 nM | [3] 928 nM | [10] 1470 nM | [4] 2610 nM | [8] 2610 nM | [5] 2610 nM | [6] 414 nM | [7] 104 nM | [9] 10400 nM

Cc1c2oc3c(C)ccc(C(=O)NC4C(=O)NC(C(C)C)C(=O)N5CCCC5C(=O)N(C)CC(=O)N(C)C(C(C)C)C(=O)OC4C)c3nc-2c(C(=O)NC2C(=O)NC(C(C)C)C(=O)N3CCCC3C(=O)N(C)CC(=O)N(C)C(C(C)C)C(=O)OC2C)c(N)c1=O (stereo unspecified) (I: TVP[Sar][NMeV] / II: TVP[Sar][NMeV]; ester I:1-I:C, II:1-II:C; linker I:N-II:N via Actinocin(9to1); configuration not given here)
active: [1] 7.4 nM | [2] 29.3 nM | [3] 2.3 nM | [10] 36.9 nM | [5] 2.6 nM | [6] 16.5 nM
inactive: [9]

COc1ccc(C=Cc2cc(OC)c(OC)c(OC)c2)cc1NC(=O)[C@H](N)CO
active: [1] 117 nM | [2] 117 nM | [3] 414 nM | [4] 52.2 nM | [8] 827 nM | [5] 73.7 nM | [6] 46.5 nM | [7] 46.5 nM
inactive: [9]

CC(C(C)N1CC(=O)NC(=O)C1)N1CC(=O)NC(=O)C1 (stereo unspecified)
inactive: [2] | [3] | [10] | [9]
active: [1] 2930 nM | [5] 9270 nM | [6] 4140 nM | [7] 5220 nM

O=C(Nc1cc2cc[nH]c2cn1)c1ccccc1
active: [1] 2610 nM | [2] 14700 nM | [3] 14700 nM | [4] 16500 nM | [5] 9270 nM | [6] 1850 nM | [9] 14700 nM

CS(=O)(=O)N1CCc2c(-c3cnc(N)nc3)nc(N3CCOCC3)nc21
active: [1] 2610 nM | [3] 1170 nM | [8] 7370 nM | [5] 5850 nM | [6] 1850 nM | [7] 585 nM

CC(N[C@H]1CCCC[C@H]1NC(=O)c1ccc(Cl)cc1)c1cccc2ccccc12 (stereo partly specified)
active: [1] 2610 nM | [3] 14700 nM | [5] 23300 nM | [6] 5850 nM | [7] 23300 nM

Cc1nc(NC(=O)N2CCC[C@@H]2C(N)=O)sc1-c1ccnc(C(C)(C)C(F)(F)F)c1
active: [1] 5220 nM | [3] 2930 nM | [4] 16500 nM | [6] 5220 nM | [7] 6570 nM
inactive: [10] | [9]

NC(=O)Nc1cc(-c2ccc(CN3CCOCC3)cc2)sc1C(N)=O
active: [1] 657 nM | [5] 18500 nM | [6] 414 nM | [7] 3690 nM

CNC(=O)c1cccc(-c2ccc3c(N4CCOC[C@H]4C)nc(N4CCOC[C@H]4C)nc3n2)c1
active: [1] 1040 nM | [3] 2330 nM | [8] 2610 nM | [6] 737 nM | [7] 522 nM

COc1ccc2c(c1OC)C(=O)OC2[C@H]1c2c(cc3c(c2OC)OCO3)CCN1C (stereo partly specified)
active: [6] 2930 nM
not listed: [1] | [7] | [10]
inactive: all other assays above

CCc1cnn2c(NCc3ccc[n+]([O-])c3)cc(N3CCCC[C@@H]3CCO)nc12
inactive: [2] | [10] | [9]

O=C(C=Cc1ccc(CN(CCO)CCc2c[nH]c3ccccc23)cc1)NO
active: [2] 1170 nM | [10] 261 nM

C=CC(=O)N1CCc2ccc(-n3c(=O)ccc4cnc5ccc(-c6cnn(C)c6)cc5c43)cc21
active: [1] 5220 nM | [3] 2930 nM | [10] 9270 nM | [8] 9270 nM | [5] 4650 nM | [6] 5220 nM

COc1cc(OC)c(C=CS(=O)(=O)Cc2ccc(OC)c(NCC(=O)O)c2)c(OC)c1
inactive: [9]
active: [1] 293 nM | [3] 1170 nM | [10] 165 nM | [5] 657 nM | [6] 208 nM | [7] 208 nM
